The source made the active and inactive calls.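 How the source made its calls: active means any inhibition of parasite growth seen in the dose series, which yields a fitted potency; inactive means compounds showing no inhibition.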
Experiment: Inhibitors of Cruzain: Trypanosoma Cruzi Growth Inhibition Assay
Conditions: T. cruzi in NIH/3T3, beta-gal CPRG absorbance, 4 d
Description: Cruzain is a cysteine protease from the tropical parasite Trypanosoma cruzi. This assay protocol is for testing followup compounds for T. Cruzi growth inhibition. See following references for additional details: Jadhav A, et al. J Med Chem. 2010 Jan 14;53(1):37-51. Mott BT, et al. J Med Chem. 2010 Jan 14;53(1):52-60. Ferreira, et al. J Med Chem. 2010 Jul 8;53(13):4891-905. Bettiol E, et al. PLoS Negl Trop Dis. 2009;3(2):e384. Assay Provider: Shoichet, Brian; University of California, San Francisco and Ana Rodriguez, New York University School of Medicine. Screening Center PI: Austin, C.P. Screening Center: NIH Chemical Genomics Center [NCGC]
NIH/3T3 cells and parasites were harvested, washed once and resuspended in DMEM supplemented with 2% FBS and Pen-Strep-Glut. […] Different numbers of NIH/3T3 cells were seeded in 96-well plates. After 3 h, compounds were added at the indicated concentrations and mixed by pipetting. BZN tablets (Rochagan, Roche) dissolved in DMSO and 4uM Amphotericin B solution (Sigma-Aldrich) were used as positive controls. Different numbers of T. cruzi parasites were added in a final volume of 200 ul/well. […] Plates were incubated at 37 degrees C for 4 h and absorbance was read at 590 nm using a Tecan Spectra Mini plate reader. […] The IC50 was determined as the concentration at which the activity (absorbance) was half that in the absence of compound. […]

| SMILES | Potency |
| --- | --- |
| Cc1ccc(OCCn2c(CCNC(=O)C3CCCCC3)nc3ccccc32)cc1 | 64 µM (active) |

From PubChem BioAssay AID504656 (National Center for Advancing Translational Sciences (NCATS), 2011)
